# PubChem BioAssay (Tox21)
# Results filed as inconclusive are left out. Where a call stands in place of a potency, no number is given. Unmarked numbers belong to inactive results. Calls of active or inactive are those of the source. Calls follow the shape of the dose curve; as a rule, active = well fitted cell-killing curve with a large enough effect in the repeat runs; inconclusive = weak or mixed curves; inactive = flat fitted curve, though single readings scatter.
# Experiment: qHTS assay to identify small molecule antagonists of the TGF-beta/Smad signaling pathway - cell viability counter screen (AID 1346824); also: nearly all actives have a fitted effect of over 50% in size
# Conditions: SBE-bla HEK293T viability, CellTiter-Glo luminescence; series mostly up to 76.8 µM; viability change, negative = cytotoxic: at the top concentration
# Excerpt: U.S. Tox21 Program National Center for Advancing Translational Sciences [NCATS] NIH Chemical Genomics Center [NCGC] U.S. Environmental Protection Agency [EPA] National Institutes of Environmental Health Sciences [NIEHS] National Toxicology Program [NTP] U.S. Food and Drug Administration [FDA] Tox21 Assay Overview: Transforming growth factor beta (TGF-beta) superfamily consists of a large number of structurally related dimeric proteins that act as hormones or local mediators in regulating a wide range of biological functions. This superfamily includes TGF-betas themselves, the bone morphogenetic proteins (BMPs) and the activins. These ligands induce oligomerization of serine/threonine receptor kinases and phosphorylate the cytoplasmic signaling molecules of Smad protein family. CellSensor SBE-bla HEK 293T cell line (Life Technologies, Carlsbad, CA), responsive to TGF-beta was used to screen Tox21 10K compound library for identification of agonists/antagonists of the Smad signaling pathway. This cell line contains a beta-lactamase reporter gene under control of the Smad binding element (SBE) stably integrated into HEK 293T cells. Also cytotoxicity of the compounds was tested in parallel by measuring the cell viability using CellTiter-Glo assay system in the same wells.
# Tox21 Assay Protocol Summary: SBE-bla HEK 293T cells were dispensed at 4,000/well in 5 uL of assay medium into black wall/clear-bottom 1536-well plates using a Multidrop Combi (ThermoFisher Scientific, Waltham, MA) dispenser. After the assay plates were incubated at 37 C and 5% CO2 for an overnight, 23 nL of compounds dissolved in DMSO, positive controls or DMSO only was transferred to the assay plate by a Pintool station (Kalypsys, San Diego, CA). Compound transfer was followed by the addition of 1 uL of 0.25 ng/mL TGF-beta1 or assay buffer using two separate tips of Flying Reagent Dispenser (FRD, Aurora Discovery, San Diego, CA). The assay plates were incubated at 37 C and 5% CO2 for 5 hr. One uL of LiveBLAzer B/G FRET substrate (Life Technologies) was added using a Flying Reagent Dispenser (FRD, Aurora Discovery, San Diego, CA) and the plates were incubated at room temperature for 2 hr. Fluorescence intensity (405 nm excitation, 460 nm and 530 nm emissions) was measured using an Envision plate reader (PerkinElmer, Shelton, CT). For cytotoxicity read, 4 uL of CellTiter-Glo reagent (Promega Corporation, Madison, WI) was added to each well of the assay plates using FRD. After 30 min incubation at room temperature, the luminescence intensity was measured using ViewLux plate reader (PerkinElmer).
Structure (SMILES),Potency,"viability change, negative = cytotoxic"
N#CC(Br)Br,inactive,–
CCN(CC)C(=O)SCc1ccc(Cl)cc1,inactive,–
O=[N+]([O-])c1cccc2ccccc12,inactive,–
Cc1ccc(OP(=O)(Oc2ccc(C)cc2)Oc2ccc(C)cc2)cc1,inactive,–
Nc1ccc(Cl)cc1N,inactive,–
c1ccc(NNc2ccccc2)cc1,inactive,–
COP(=O)(OC)OC,inactive,–
CCOC(=S)S,inactive,–
N[C@@H](Cc1ccc(N(CCCl)CCCl)cc1)C(=O)O,inactive,–
Nc1c(Cl)cc([N+](=O)[O-])cc1Cl,–,-2.21%
C[C@]12CCC(=O)C(O)=C1CC[C@@H]1[C@@H]2CC[C@]2(C)C(=O)CC[C@@H]12,inactive,–
CCC(C)(c1ccc(O)cc1)c1ccc(O)cc1,inactive,–
CCN(N=O)C(N)=O,inactive,–
COc1ccc(C=O)cc1,inactive,–
C[C@]12CCC(=O)C[C@@H]1CC[C@@H]1[C@@H]2CC[C@]2(C)[C@@H](O)CC[C@@H]12,inactive,–
Oc1cc(Cl)ccc1Oc1ccc(Cl)cc1Cl,–,-32.1% [at 35.3 µM]
CCC(CC)Nc1c([N+](=O)[O-])cc(C)c(C)c1[N+](=O)[O-],inactive,–
c1ccc(P(c2ccccc2)c2ccccc2)cc1,inactive,–
CCCCC(CC)COC(=O)Cl (stereo not given),inactive,–
NC(=S)Nc1ccccc1,inactive,–

Structure (SMILES),Potency,"viability change, negative = cytotoxic"
CCCCCCOC(=O)c1ccccc1C(=O)OCCCCCC,–,-11.9%
O=C(NC(=O)c1c(F)cccc1F)Nc1ccc(Cl)cc1,inactive,–
O=[N+]([O-])c1ccc(O)c([N+](=O)[O-])c1,inactive,–
CN(C)C(=O)Nc1ccc(Cl)cc1,inactive,–
O=c1oc2ccccc2c(O)c1C(CC(O)c1ccc(-c2ccc(Br)cc2)cc1)c1ccccc1 (stereo not given),inactive,–
CN(C)c1ccc(C(=O)c2ccc(N(C)C)cc2)cc1,inactive,–
CC(C)N(C(=O)SCC(Cl)=C(Cl)Cl)C(C)C,inactive,–
CC1(C)C(C=C(Cl)Cl)C1C(=O)OC(C#N)c1cccc(Oc2ccccc2)c1 (stereo not given),inactive,–
CCOc1cc(Oc2ccc(C(F)(F)F)cc2Cl)ccc1[N+](=O)[O-],inactive,–
CC(C)(OOC(C)(C)c1ccccc1)c1ccccc1,inactive,–
CCOc1cc(C=O)ccc1O,inactive,–
Brc1ccc(Oc2cc(Br)c(Br)cc2Br)c(Br)c1,–,-18%
c1nc[nH]n1,inactive,–
C=CCN(CC=C)C(=O)C(Cl)Cl,inactive,–
C=C(C)C(=O)OCC1CO1 (stereo not given),inactive,–
NNC(N)=S,inactive,–
CC(C)=CC1C(C(=O)OCc2coc(Cc3ccccc3)c2)C1(C)C (stereo not given),inactive,–
C=CCc1ccc2c(c1)OCO2,inactive,–
c1cc(OCC2CO2)ccc1Cc1ccc(OCC2CO2)cc1 (stereo not given),inactive,–
Nc1ccc(-c2ccc(N)c(N)c2)cc1N,inactive,–
